Experimental findings from PubChem BioAssay (NCATS) are described below.

Molecules are shown by their SMILES. Values without a mark were called inactive. Activity calls are given as the source filed them. Calls come from the whole dose curve; as a rule, active = well fitted curve in the direction sought with a large enough effect; inconclusive = small, poorly fitted or top-dose-only effect, or another doubt; inactive = no such curve, though single readings can be large or run the other way.

Guanine nucleotide-binding protein G(i) subunit alpha-1 (Homo sapiens), sequence (P63096 whole entry, looked up): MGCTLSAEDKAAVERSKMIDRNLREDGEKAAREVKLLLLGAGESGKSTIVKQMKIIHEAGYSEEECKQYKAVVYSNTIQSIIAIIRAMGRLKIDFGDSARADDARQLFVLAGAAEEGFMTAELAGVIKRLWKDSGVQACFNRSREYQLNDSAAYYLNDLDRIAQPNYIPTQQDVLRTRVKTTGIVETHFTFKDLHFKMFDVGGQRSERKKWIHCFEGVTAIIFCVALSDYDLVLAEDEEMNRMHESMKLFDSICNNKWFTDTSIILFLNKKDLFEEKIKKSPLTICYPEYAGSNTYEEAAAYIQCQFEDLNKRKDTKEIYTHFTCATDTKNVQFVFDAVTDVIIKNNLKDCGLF

The target in the test is Guanine nucleotide-binding protein G(i) subunit alpha-1 (Homo sapiens) (UniProt P63096). Briefly: qHTS Assay for Inhibitors of RGS12 GoLoco Motif Activity (Green Fluorophore) (AID 879).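 Note: 0% = labeled peptide with Gαi1 and full inhibition = labeled peptide alone without protein; negative values mean loss of peptide binding seen as reduced polarization.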 The settings on record: Galphai1/FITC-RGS12 GoLoco peptide, fluorescence polarization; series mostly up to 57.1 µM; activity, negative = inhibition: at the top concentration. The source says:
Assay Overview: NIH Molecular Libraries Screening Centers Network [MLSCN] NIH Chemical Genomics Center [NCGC] MLSCN Grant: NS053754-01 Assay Provider: Siderovski, David P, University of North Carolina at Chapel Hill G-protein-coupled receptors (GPCRs) are major targets for drug discovery. The regulator of G-protein signaling (RGS)-protein family has important roles in GPCR signal transduction. RGS proteins contain a conserved RGS-box, which is often accompanied by other signaling regulatory elements. RGS proteins accelerate the deactivation of G proteins to reduce GPCR signaling; however, some also have an effector function and transmit signals. Combining GPCR agonists with RGS inhibitors should potentiate responses, and could markedly increase the agonist's regional specificity. The diversity of RGS proteins with highly localized and dynamically regulated distributions in brain makes them attractive targets for pharmacotherapy of central nervous system disorders. […] A complex of Gai1 and fluorescently labeled G-alpha-binding peptide (the "GoLoco motif") derived from RGS12 is incubated with library members. Inhibitors of the binding are detected by a decrease in the fluorescence polarization (FP) of the fluorophore. Protein was supplied by Prof. David Siderovski, University of North Carolina at Chapel Hill.
Assay Protocol: Reagents/Controls: Assay Buffer: 10 mM Tris-HCl, 150 mM NaCl, 0.1 mM GDP (prepared fresh), and 0.05% NP40 at pH 7.5. […] 10 nM FITC labeled peptide/50 nM protein in columns 1, 2, 5 - 48. Titration of unlabeled peptide control ([H][…][NH2], custom synthesized and HPLC-purified by Tufts University Core Facility) from 10 mM, then 1:2 dilution, 16-point in duplicate, pin-transferred to column 2, rows 1 to 32. Column 1 is neutral. FITC-labeled RGS12-GoLoco peptide was custom-synthesized and HPLC-purified by Michael Berne of Tufts University Assay Steps. Four uL of reagents were dispensed to 1536-well Greiner black solid-bottom plates. Compounds and controls (23 nL) were transferred via Kalypsys PinTool. The plates were incubated for 10 min at room temperature, and then read on ViewLux (Perkin-Elmer) High-throughput CCD imager using FITC polarization filter sets for the fluorescein-labeled decapeptide probe.During dispense, reagent bottles were kept submerged into 4 deg C water bath and all liquid lines were covered with aluminum foil to minimize probe and protein degradation. All screening operations were performed on a Kalypsys robotic system (Kalypsys, Inc., San Diego, CA) containing one RX-130 and two RX-90 anthropomorphic robotic arms.
With `CC(=O)Oc1ccccc1C(=O)O`, the “activity, negative = inhibition” value is -15.7%.

As to `Cc1ccc(N(CC2=NCCN2)c2cccc(O)c2)cc1`, the “activity, negative = inhibition” value is 4.29%. Turning to `OC(CN1CCC(Cc2ccc(F)cc2)CC1)c1ccc(Cl)cc1` (stereo not given), the “activity, negative = inhibition” value was -10%. On to `CC(C)(Sc1ccc(CCN(CCCCC2CCCCC2)C(=O)NC2CCCCC2)cc1)C(=O)O`, for which the “activity, negative = inhibition” value was -9.75%.

`Cc1[nH]c(=O)c(C#N)cc1-c1ccc2nccn2c1`: the “activity, negative = inhibition” value was -11.7%.

`Cc1oncc1C(=O)Nc1ccc(C(F)(F)F)cc1`: the “activity, negative = inhibition” value is -13.8%. Turning to `Cc1[nH]c(=O)c(C#N)cc1-c1ccncc1`, the “activity, negative = inhibition” value was -11.2%. Still for that read-out and setting: to `C[C@]12CCC(=O)C=C1CC[C@@H]1[C@@H]2[C@@H](O)C[C@@]2(C)[C@H]1CC[C@]2(O)C(=O)CO` belongs -20.3%. Same read-out and setting: to `O=c1[nH]cnc2[nH]ncc12` belongs 1.95%; to `CNC[C@H](O)c1cccc(O)c1`, -7.33%. Take `O=NN(CCCl)C(=O)NCCCl`: the “activity, negative = inhibition” value was -11.6%. Same read-out and setting: under `CC(C)NCC(O)COc1ccc(COCCOC(C)C)cc1` (stereo not given) stands 7.69%; under `C1COC(NC(C2CC2)C2CC2)=N1`, -29.4%.

As to `Nc1nc2ccc(OC(F)(F)F)cc2s1`, the “activity, negative = inhibition” value was -19.1%.

As for `CN1CCN(CCCN2c3ccccc3Sc3ccc(C(F)(F)F)cc32)CC1`, the “activity, negative = inhibition” value was -9.93%. Consider `NNCCc1ccccc1`, for which the “activity, negative = inhibition” value is -2.35%. Take `Cc1cnc(NC(=O)C2=C(O)c3ccccc3S(=O)(=O)N2C)s1`: the “activity, negative = inhibition” value was -18.3%. In the case of `NC[C@H](O)c1ccc(O)c(O)c1`, the result was inactive. With `Cc1cn[nH]c1`, the “activity, negative = inhibition” value was -5.35%.

With `CCCCNc1cc(C(=O)O)cc(S(N)(=O)=O)c1Oc1ccccc1`, the “activity, negative = inhibition” value was 2.54%. On the same count and under the same terms, under `Nc1nc2c(ncn2COCCO)c(=O)[nH]1` stands -13.2%.

As for `N=c1nc(N2CCCCC2)cc(N)n1O`, the “activity, negative = inhibition” value was -13.9%. For `O=C1CCc2cc(OCCCCc3nnnn3C3CCCCC3)ccc2N1`, the “activity, negative = inhibition” value is -11.8%. Regarding `N[C@@H]1CONC1=O`, the compound was called inactive. With `NS(=O)(=O)c1cc2c(cc1Cl)NC=NS2(=O)=O`, the “activity, negative = inhibition” value was -21.3%. For `Clc1cccc(Cl)c1NC1=NCCN1`, the “activity, negative = inhibition” value was -13.2%.

With `NCCc1ccc(O)c(O)c1`, the “activity, negative = inhibition” value was -19.6%. Consider `NC(N)=NC(=O)c1nc(Cl)c(N)nc1N`, for which the “activity, negative = inhibition” value was 2.49%.

In the case of `CCCC(CCC)C(=O)O`, the “activity, negative = inhibition” value was 1.24%. As for `NC(=O)c1cnccn1`, the “activity, negative = inhibition” value was 8.88%. With `Nc1ccc(S(=O)(=O)Nc2ccnn2-c2ccccc2)cc1`, the “activity, negative = inhibition” value was -20.9%. The same measure, in the same setting: under `Cn1cnc([N+](=O)[O-])c1Sc1ncnc2nc[nH]c12` stands -17.3%; under `CCOC(=O)N1CCC(=C2c3ccc(Cl)cc3CCc3cccnc32)CC1`, -4.6%. The same measure, in the same setting: to `CCOC(=O)C1=C[C@@]2(CC)CCCN3CCc4c(n1c1ccccc41)[C@H]32` belongs -6.98%; to `O=c1n(CCCN2CCN(c3cccc(Cl)c3)CC2)nc2ccccn12`, -13.2%.
